Growth data for 40 compounds are collected here from PubChem BioAssay (NCI).

Compounds without any hit were thinned out: in the full panel of roughly 83,000, 20% have a hit.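 Single-dose data. Exposure time 48 hours. Values below 10 considered active.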 Unmarked numbers belong to inactive results. Activity calls are given as the source filed them.

For the assay, the system named is SN12C renal. Description: NCI-60 one-dose screen, 48 h (100 = growth as untreated, 0 = no growth, -100 = all killed). Particulars: 10 µM unless noted. The procedure: Growth inhibition of the SN12C human tumor cell line is measured as a screen for anti-cancer activity. Cells are grown in 96 well plates and exposed to the test compound for 48 hours. Compounds are tested at a single concentration, which is 10^-5 M for most compounds. The reported endpoint is percent growth (GI% or GIPRCNT), where numbers from 0 - 100% represent growth inhibition, and numbers from -100% - 0 represent cell death. For example, a value of 40 represents 60% growth inhibition. A value of 0 means no net growth occurred over the course of the experiment. A value of -40 indicates 40% of cells at the beginning of the experiment died by the end of the experiment. A value of -100 means all cells are dead at the end of the experiment.
NCI-60 Human Tumor Cell Lines Screen was performed using the standard one-dose NCI protocol, which is described in more detail at https://dtp.cancer.gov/discovery_development/nci-60/default.htm.
Compounds with GIPRCNT values below 10 were considered active. Activity score was based on GIPRCNT using the following formula: […]
Score is 0 for GIPRCNT values of 100 or above, 50 for GIPRCNT values of 0, and 100 for GIPRCNT values of -100.
Turning to `C[C@H]1[C@H](C)CC[C@]2(COC(=O)c3cccnc3)CC[C@]3(C)C(=CC[C@@H]4[C@@]5(C)CCCNC(C)(C)[C@@H]5CC[C@]43C)[C@H]12`, the growth was 67.6%.
To `O=C1c2c(c3c4cccnc4[nH]c3c3ccc4ccccc4c23)C(=O)N1CCN1CCNCC1` belongs 76.7%; to `O=C1c2c(c3c4cccnc4[nH]c3c3ccc4ccccc4c23)C(=O)N1CCN1CCOCC1`, 68.4%; to `CN1C(=O)N(C)C2C1NN=c1s/c(=C\c3ccccn3)c(=O)n12` (stereo not given), 98.8%.
With `N#Cc1ccc(S(=O)(=O)Nc2ccc(-c3cnc(N)[nH]3)cc2)cc1` the figure was 102%.
In the case of `O=S(=O)(Nc1ccc(C2CC2)cc1)c1ccc(-c2cnc(C3CC3)o2)cc1`, the growth is 75%.
With `COc1ccc(NC(=O)[C@H](C)NC(=O)OC(C)(C)C)cc1C(=O)Nc1cccc(-c2cc(=O)c3c(OC)c(OC)c(OC)cc3o2)c1` the figure was 2.23% (active); with `O=C(CSc1ccc(-c2nc3ccccc3[nH]2)cn1)N1CCN(c2ccccc2F)CC1`, 90.4%.
With `COc1ccc(NS(=O)(=O)c2ccc(-c3cnc(C4CC4)o3)cc2)cc1Cl` the figure was 50.4%; with `CCN1C(=O)N(CC)C2SC(N/N=C/c3ccc(F)cc3)=NC21` (stereo not given), 33.6%.
As to `COc1ccc(/C=N/Nc2nc(N/N=C/c3ccc(OC)cc3O)nc(N3CCOCC3)n2)c(O)c1`, the growth was 75.1%.
To `O=C(CCCCCCN1CC(=O)N2[C@@H](c3cccc(Cl)c3)c3[nH]c4ccccc4c3C[C@H]2C1=O)NO` belongs 65.7%.
In the case of `O=C1c2cc(Br)ccc2-n2c1nc1cc(Br)ccc1c2=O`, the growth is 76.6%.
To `Cn1cc(-c2nn3cc(-c4cccnc4)nc3s2)c2cc(F)ccc21` belongs 85.2%; to `CCN(CC)CCN1C(=O)c2c(c3c4cccnc4[nH]c3c3ccc4ccccc4c23)C1=O`, 71.9%; to `O=C(NCCCNc1cc(-c2cn(-c3ccccc3)nc2-c2cccc(O)c2)ccn1)Nc1cc(C(F)(F)F)cc(C(F)(F)F)c1`, 79.4%.
To `Cn1c2ccc(Br)cc2c2c3c(c4c5cc(F)ccc5oc4c21)C(=O)N(O)C3=O` belongs 90.2%.
As to `CCOC(=O)c1c(NC(=O)c2cccc(C(F)(F)F)c2)sc2c(CN3CCN(C)CC3)c(O)ccc12`, the growth was -83.7% (active).
As to `CC1(C)CC[C@]2(C(=O)N3CCCN(CC#N)CC3)CC[C@]3(C)C(=CC[C@@H]4[C@@]5(C)CC[C@H](O)C(C)(C)[C@@H]5CC[C@]43C)[C@H]2C1`, the growth was 59.6%.
To `N#Cc1c(NC(=O)c2ccc(F)c(Cl)c2)sc2c1CCC(=O)C2` belongs 4.43% (active).
With `O=C(Nc1cccc(-c2nc(-c3ccc(NC(=O)c4cccs4)cc3Cl)no2)c1)Nc1ccc(NC(=O)C2CC2)c(C(F)(F)F)c1` the figure was -51.8% (active); with `Cn1cc(-c2nn3c(=O)cc(-c4ccccc4)nc3s2)c2cc(F)ccc21`, 69.6%; with `O=C(c1cccc(F)c1)n1ccc2cc(NC(=S)Nc3cccnc3)ccc21`, 95.9%.
With `CCOC(=O)/C=c1\sc2n(c1=O)C1C(NN=2)N(CC)C(=O)N1CC` (stereo not given) the figure was 71.9%.
Regarding `O=c1[nH]c(CNc2ccc(NCc3c(-c4ccccc4)no[n+]3[O-])cc2)nc2c1cnn2-c1ccccc1`, the growth was 78.9%.
To `Oc1ccc(CSc2nnc(-c3ccccc3)o2)c2cccnc12` belongs 32.1%; to `C#CCOc1ccc(/C=N/Nc2nc(-c3cc(Cl)ccc3Cl)cs2)cc1`, 88.7%; to `Cc1ccc(C2CC(c3ccc(Nc4nc(NCCO)nc(Nc5ccc(Cl)cc5)n4)cc3)=Nc3c(N)nc(N)nc3N2)cc1` (stereo not given), -65.8% (active).
To `O=C(NNc1nc2cc(F)cc(F)c2n2cccc12)c1ncccn1` belongs 15.7%.
To `CCOC(=O)C1=C(C)Nc2nnc(Nc3ccccc3)n2C1c1ccccc1` (stereo not given) belongs 30.5%; to `CN1C(=O)/C(=C/C=C/c2ccco2)SC1=S`, 84.6%; to `CN1CCN(c2ccc(C(=O)/C=C/c3ccc(Cl)c(C(F)(F)F)c3)cc2)CC1`, 49.1%.
Take `COC(=O)c1nc(-c2ccc(C)cc2)oc1S(=O)(=O)N1CCN(c2oc(-c3ccccc3)nc2C#N)CC1`: the growth was 100%.
To `O=C(CSc1nnc(-c2cccs2)n1-c1ccccc1)Nc1ccc(F)cc1` belongs 95.5%.
To `Fc1ccccc1/C=C(/C1=NCCN1)n1cnc2ccccc21` belongs 97.4%; to `C#C[C@]1(O)CC[C@H]2[C@@H]3CC=C4c5sc(-c6cccc(F)c6)nc5CC[C@]4(C)[C@H]3CC[C@@]21C`, 89.6%.
With `N/C(=N\OC(=O)CSc1nc2ccccc2s1)c1ccc(Cl)cc1` the figure was 102%.
For the compound `CNC(=O)c1cc(Oc2ccc3nc(NC(=O)c4ccc(CN5CCN(C)CC5)c(C(F)(F)F)c4)sc3c2)ccn1`, the growth is 76.4%.
To `Oc1ccc(CSc2nnc(-c3cnccn3)o2)c2cccnc12` belongs 7.45% (active).
To `COc1ccc(-c2ccnc3c(C#N)c(Nc4ccccc4)nn23)cc1OC` belongs 89.8%.
